# What was measured:
# [1] = biological target: T1, Aspartate--tRNA(Asp/Asn) ligase (Mycobacterium tuberculosis (strain ATCC 25618 / H37Rv)) (UniProt P9WFW3); experiment: Assay for Asp RNA synthetase-1 from Mycobacterium tuberculosis; format: functional; design: scale not given: direction of the effect not stated beside the values; conditions: 30 µM; note: in the data most compounds retested in dose-response had high values
# T1 sequence (whole entry): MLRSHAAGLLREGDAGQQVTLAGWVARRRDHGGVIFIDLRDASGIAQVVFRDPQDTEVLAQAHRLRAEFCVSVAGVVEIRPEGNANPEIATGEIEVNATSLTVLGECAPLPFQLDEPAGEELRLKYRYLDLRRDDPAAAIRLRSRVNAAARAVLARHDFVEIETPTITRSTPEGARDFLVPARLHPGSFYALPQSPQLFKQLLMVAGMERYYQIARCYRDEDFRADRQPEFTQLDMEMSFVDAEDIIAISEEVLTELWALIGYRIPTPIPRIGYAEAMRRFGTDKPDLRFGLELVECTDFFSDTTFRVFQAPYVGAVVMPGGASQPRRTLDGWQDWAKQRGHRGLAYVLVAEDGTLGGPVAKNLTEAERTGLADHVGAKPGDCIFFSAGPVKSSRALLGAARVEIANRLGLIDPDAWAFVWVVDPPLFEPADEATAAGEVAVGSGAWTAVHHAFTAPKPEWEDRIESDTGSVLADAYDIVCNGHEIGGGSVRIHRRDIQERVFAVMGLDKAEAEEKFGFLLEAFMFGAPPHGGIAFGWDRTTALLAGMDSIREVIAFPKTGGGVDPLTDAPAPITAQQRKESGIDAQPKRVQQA
# [2] = biological target: Shiga toxin 2 (Escherichia coli O157:H7) (UniProt P09385+P09386); experiment: E. coli 0.157:H7 Shiga Toxin SOP - stx2 screening assay; format: functional; design: scale not given: direction of the effect not stated beside the values; conditions: 30 µM
Compound,Percent Effect [1] [%],Percent Effect [2] [%]
CC(C)C(NC(=O)N1CCN(c2ccc(Cl)cc2)CC1)C(=O)NC1CC1 (stereo unspecified),-3.72,7.46
Cc1ncsc1-c1nnc(C2CCN(Cc3ccc(F)cc3)CC2)o1,4.24,-43.6
COc1ccc(-c2noc(CN3CCOCC3C)n2)cc1OC (stereo unspecified),4.1,26.5
